In the supplement of paper PMC10338343:
± gives the standard deviation. In all, about 6,600 sequences were measured (“pre-steady-state target cleavage rate”: median about 0.07, highest 2% from about 0.72 on). The entries come from a sample that favours the highest values as a whole.

tested on: MIWI (PIWIL1) piRISC loaded with Kctd7 piRNA (30 nt); assay: pre-steady-state target cleavage rate (min^-1); MIWI and MILI are mouse PIWI proteins and EfPiwi is from a freshwater sponge; tags in brackets are library labels; higher = faster piRNA-guided slicing of the target; details: guide: Kctd7 piRNA 5'p-UGUUAAUCUCUCAGAGAAGGUGACAGUGAU; auxiliary factor: 500 nM mouse GTSF1
Summary of the method: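 The method was Cleave-'n-Seq, in which uncleaved targets from a transcribed, DNA-blocked target RNA library were sequenced after exposure to active affinity-purified piRISC carrying one synthetic guide, with or without GTSF1 partner protein. Reactions contained 0.1 nM library, 1 nM piRISC and, where present, 500 nM GTSF1 in HEPES–potassium acetate buffer at 33 °C for 0–8 or 0–960 min. Reads were normalised to depth and to weakly complementary targets, three trials were pooled, and k3 was capped at 0.0001 min^-1. The pre-steady-state cleavage rate came from a burst-and-steady-state fit.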

Sequence | pre-steady-state target cleavage rate
AUCACUGUCACGUUCACUGAGAGAUUAACA | 0.44 ± 0.025
AUCACUGACACCAUCUCUGAGAGAUUAACA | 0.603 ± 0.037
UAGUGUGUCACCAUCUCUGACAGAUUAACA | 0.222 ± 0.021
UAGUGACAGACCUUCUCUGAGAGAUAUACA | 0.0324 ± 0.0083
UUCACUGUCACCUUCUCUGAAGAGAUUAACA | 0.019 ± 0.0081
UAGUGACAGUGGAAGUCUGAGAUAUUAACA | < 0.0001
UUCACUGGCACCUUCUCUGAGAGAUUAACA | 0.728 ± 0.15
UUCACUGUCACCUUCUCUGAGAGUUUAUGA | 0.71 ± 0.18
UACACUCGUCACCUUCUCUGAGAGAUUAACA | 0.77 ± 0.035
UAGACUGUCACCUUCUCUGAGGGAUUAACA | 0.741 ± 0.051
UUCACUGUACCUUCUCUGAGAGAUUAACA | 0.712 ± 0.036
UUCACUGUCACCUUCUCUCAGAGAUUUACA | 0.0958 ± 0.015
UAGUCUGUCACCAUUCUCUGAGAGAUUAACA | 0.601 ± 0.03
UACACUCUCACCAUCUCUGAGAGAUUAACA | 0.406 ± 0.028
UUCACUGUCACCUUGUCUGAGAGAUUUACA | 0.671 ± 0.12
UAGUGACACACCUUCACUGAGACAUUAACA | 0.17 ± 0.029
UAGAGCUGUCACCUUCUCUGAGAGAUUAACA | 0.706 ± 0.047
UUCACUGUCUCCUUCUCUGAGAGAUUAACA | 0.685 ± 0.036
AUCACUGUCACCUUCUCUGACAGAUUAUCA | 0.0262 ± 0.0092
UAGUCUCUCACCUUCUGUGAGAGAUUAACA | 0.00482 ± 0.0046
UUCAGUGUCAGCUUCUCUGAGAGAUUAACA | 0.609 ± 0.032
UAGACUGUCACCUUCUCUCUCUCUAAUUGA [g13:g27:cont:t1A] | < 0.0001
UACACUGUCACCUUGACUGAGAGAUUUUGA | 0.117 ± 0.039

Sequence | pre-steady-state target cleavage rate
UACACUGUCACCUUCUCUGAGAGAUUAACG [g2:g28:cont:t1G] | 0.566 ± 0.047
UAGUCUGUCACCUUGCUCUGAGAGAUUAACA | 0.47 ± 0.081
AUCACUGUCACCUUCUCUGAGAGUAUUUGA | 0.109 ± 0.034
AUCACUGUCUGCUUCUCUGAGAGAUUAACA | 0.74 ± 0.042
UAGUGUGUCACCUUCUCUGAGACAUUUACA | 0.028 ± 0.0097
AUCACUGUUACCUUCUCUGAGAGAUUAACA | 0.553 ± 0.033
UACACCGUCACCUUCUCUGAGAGAUUAACA | 0.78 ± 0.04
AUCACUGUCACCUUGUCUGAGAGAUUUACA | 0.799 ± 0.14
AUCACUGUUCACCUUCUCUGAGAGAUUAACA | 0.79 ± 0.046
UAGACUGUCACUUCUCUGAGAGAUUAACA | 0.466 ± 0.041
UACACUCUCACCUUCUCUGAGUGAUUAACA | 0.0216 ± 0.0064
UUGACUGUCACGUUCUCUGAGAGAUUAACA | 0.711 ± 0.037
UAGACUUUCACCUUCUCUGAGAGAUUAACA | 0.612 ± 0.033
UACACUGUCACCUUCUCUGAGACAUUUUGA | 0.00497 ± 0.0047
UACACUGUACACCUUCUCUGAGAGAUUAACA | 0.623 ± 0.03
UACACUGAGACCUUCUCUGAGAGAUUAUGA | 0.0374 ± 0.015
AUCACUGUCACCUUGUCUGAGAGAUAAACA | 0.552 ± 0.085
UAGUCGUCACCUUCUCUGAGAGAUUAACA | 0.7 ± 0.049
UAGUGACUCACCUUCUCUGAGUGAUUAACA | 0.0244 ± 0.0052
UAGUCUGUCACCAUCUCUGAGAGAUAAACA | 0.246 ± 0.025
UAGUGACUCACGUUCUCUGAGAGAUUUUGA | < 0.0001
UACACUGUCACCUGCUCUGAGAGAUUAACA | 0.571 ± 0.03
UUCACUGUCACCUAGUCUGAGAGAUUUUGA | 0.111 ± 0.03

Sequence | pre-steady-state target cleavage rate
UACAGUGUCACCUUCUGUGAGAGAUUAACA | 0.662 ± 0.028
UACACAGUCACGUUCUCUGAGAGAUUAACA | 0.679 ± 0.035
UUCACUGUCACCUCCUCUGAGAGAUUAACA | 0.639 ± 0.021
UACACUGUUCACCUUCUCUGAGAGAUUAACA | 0.614 ± 0.025
UUCUCUGUCACCUUCACUGAGAGAUUAACA | 0.392 ± 0.021
UAGACUGUCACCUCUCUCUGAGAGAUUAACA | 0.409 ± 0.044
UAGACUGUCACCUUCUCUGAGAGAUUAACG [g2:g27:cont:t1G] | 0.674 ± 0.034
UAGACUGUCACCUUCUCUGAGAAGAUUAACA | 0.0399 ± 0.0084
AUCAGUGUCAGCUUCUCUGAGAGAUUAACA | 0.734 ± 0.034
UAGUCUGUCACCUUGUCUGAGAGAUUUACA | 0.25 ± 0.045
AUCACUGUCACCAUCUCUGAGAGAUUAAGA | 0.184 ± 0.032
AUCACUGUCACCUAGUCUGAGAGAUUUUGA | 0.0964 ± 0.023
UUCACUGUCACCUUGUCUGAGAGAUUUUGA | 1.06 ± 0.27
AUCAUCUGUCACCUUCUCUGAGAGAUUAACA | 0.74 ± 0.035
AGUCACUGUCACCUUCUCUGAGAGAUUAACA | 0.833 ± 0.057
UACACUGUCACCUUCACUGAGACAUUAACA | 0.19 ± 0.025
AUCUCUGUCACCUACUCUGAGAGAUUAACA | 0.627 ± 0.042
UACACUGUCACACUUCUCUGAGAGAUUAACA | 0.544 ± 0.023
UUCAGUGUCACCAUCUCUGAGAGAUUAACA | 0.585 ± 0.037
UACACUGUCACCUUCUCUGAGAGAUUAACA [g2:g28:cont:t1A] | 0.563 ± 0.039
UAGACUGUCACCUUCUCUGUGAGAUUUUGA | 0.0048 ± 0.0033
UACACUGUCACCUUCUCUGAGAGUUUAUCA | 0.137 ± 0.041
UACACUGUCGCCUUCUCUGAGAGAUUAACA | 0.708 ± 0.042

Sequence | pre-steady-state target cleavage rate
AUCUCUGUCACCUUCUCUGAGAGAUUUUGA | 0.191 ± 0.042
UAGAAUGUCACCUUCUCUGAGAGAUUAACA | 0.652 ± 0.038
UAGUGAGUCACCUUGUCUGAGAGUUUAACA | 0.0617 ± 0.013
UAGUGACACACCUUCACUGAGAGAAUAACA | 0.0335 ± 0.0091
UUCACUGUGACGUUCUCUGAGAGAUUAACA | 0.59 ± 0.026
UAGUGACUCACCUUCUCUGAGAGAUUAAGA | 0.194 ± 0.031
ACACUGUCACCUUCUCUGAGAGAUUAACA | 0.772 ± 0.044
UACACUGUCACCUUGUCUGAGAGAUUUACA | 0.989 ± 0.19
UAGACUCACACCUUCUCUGAGAGAUUAUGA | 0.0733 ± 0.015
AUCACUGUCACCUUCUCUGAGAGAAUUAACA | 0.738 ± 0.13
UUGACUGUCACCUACUCUGAGAGAUUAACA | 0.689 ± 0.041
UUCACUGUCACCUCUCUGAGAGAUUAACA | 0.501 ± 0.037
UAGUCUGUCACCUUCUCUGAGAGUUUAACA | 0.365 ± 0.053
UAGUGUGUCACCUUCUCUGAGACUUUAUGA | 0.00826 ± 0.0044
UAGUGACUCACCUUCUCUGAGAGAUAUACA | 0.143 ± 0.019
UUCACUUGUCACCUUCUCUGAGAGAUUAACA | 0.63 ± 0.09
UAGUCUGUCACCGUUCUCUGAGAGAUUAACA | 0.651 ± 0.041
UAGUCUAGUCACCUUCUCUGAGAGAUUAACA | 0.67 ± 0.035
UUCACUGUCACCGUCUCUGAGAGAUUAACA | 0.509 ± 0.022
AUCACUGGUCACCUUCUCUGAGAGAUUAACA | 0.742 ± 0.047
UAGACUGUCAGCUUCUCUGUGAGAUUAACA | 0.198 ± 0.0095
